# Reference: PubChem BioAssay (Tox21)
# “And” between values parts separate entries of the source, which are not always exact repeats. Identical values can stand only once. Results filed as inconclusive are left out. The source made the active and inactive calls. Calls come from the whole dose curve; as a rule, active = well fitted cell-killing curve with a large enough effect in the repeat runs; inconclusive = weak or mixed curves, or effect the other way; inactive = flat fitted curve, though single readings scatter.
# Test: cAMP Responsive Elements (CRE) small molecule agonists, cell-based qHTS assay: qHTS cell viability counter screen (AID 2060914); note: nearly all actives have a fitted effect of over 50% in size
# Details: CRE-bla HEK293T viability, CellTiter-Glo luminescence, 5 h; series mostly up to 92.4 µM; activity change, negative = cytotoxicity: at the top concentration
# Summary of the method: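 CRE-bla HEK293T cells in 10% dialyzed FBS medium were exposed to compounds for 3 h at 37C after 18 h plating. CellTiter-Glo was then added in the same wells, and luminescence was read after 30 min at room temperature.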
# % is set by controls: 0 for no effect and ±100 for the full control effect; potency is the fitted concentration of half-maximal effect.
SMILES,"activity change, negative = cytotoxicity",Potency
C[C@H](CCC(=O)O)[C@H]1CC[C@H]2[C@@H]3C(=O)C[C@@H]4CC(=O)CC[C@]4(C)[C@H]3CC(=O)[C@]12C,-1.36% [at 42.5 µM] (inactive),–
CC1(C)C(O)C(C)(C)C1O (stereo not given),4.42% (inactive),–
C#CC(C)(CC)OC(=O)c1ccccc1C(=O)O (stereo not given),-8.08% [at 42.5 µM] (inactive),–
CC/C=C\CCOC(=O)CC,3.91% (inactive),–
CC(C(O)c1ccccc1)N(C)CCOC(c1ccccc1)c1ccccc1 (stereo not given),-10% [at 42.5 µM] (inactive),–
CC/C=C\C#N,-1.35% (inactive),–
O=C(O)c1ccc(S(=O)(=O)N(Cl)Cl)cc1,–,inactive
CCCCCC(=O)OCCc1ccccc1,3.84% (inactive),–
OCC#CCO,–,inactive
c1ccc(C[P+](c2ccccc2)(c2ccccc2)c2ccccc2)cc1,1.69% (inactive),–
C=CCNC(N)=S,–,inactive
COC(=O)C(C)=O,-15.2% (inactive),–
CN(C)CCN(C)CCO,-29.1% (inactive),–
CCCCCCCCCC#N,0.671% (inactive),–
Nc1cc(Cl)c(O)c(Cl)c1,-7.01% (inactive),–
CC(C)(C)C(=O)CC(=O)C(C)(C)C,-3.55% (inactive),–
CCCCN1C(=O)c2ccccc2C1=O,5.5% (inactive),–
NC(CS)C(=O)O (stereo not given),2.9% [at 42.5 µM] (inactive),–
CC(O)CN(CCN(CC(C)O)CC(C)O)CC(C)O (stereo not given),–,inactive
Cc1c(O)cccc1C(=O)N[C@@H](CSc1ccccc1)[C@H](O)CN1C[C@H]2CCCC[C@H]2C[C@H]1C(=O)NC(C)(C)C,-5.39% [at 42.5 µM] (inactive),–

SMILES,"activity change, negative = cytotoxicity",Potency
O=C(c1ccc(O)cc1O)c1ccc(O)cc1O,–,inactive
O=S(=O)(O)c1ccc2nc(-c3ccccc3)[nH]c2c1,–,29.1 µM (active) and 21.1 µM (active)
NCC1(Cc2noc(=O)[nH]2)CCCCC1,-1.98% (inactive),–
O=C(O)c1ccccc1C(c1ccc(O)cc1)c1ccc(O)cc1,–,inactive
Nc1ccc(C(=O)N2CC3CC(CN(Cc4ccccc4)C3)C2)cc1,1.41% [at 42.5 µM] (inactive),–
Cc1nccn1-c1ccc(Sc2cccc(C3(C(N)=O)CCOCC3)c2)cc1,0.411% (inactive),–
CSSc1ccoc1C,16.4% (inactive),–
O=C(Nc1ccc([N+](=O)[O-])cc1)Nc1ccc([N+](=O)[O-])cc1,4.2% [at 42.5 µM] (inactive),–
CC(=O)O[C@]1(C(C)=O)CC[C@H]2[C@@H]3C=C(C)C4=CC(=O)CC[C@]4(C)[C@H]3CC[C@@]21C,–,inactive
NCCCOCCOCCOCCCN,-9.2% (inactive),–
CCCC1C(CC)=CC(CC)=CN1c1ccccc1 (stereo not given),-21.2% (inactive),–
CCCN(C1CCN(C(=O)C2CCNCC2)CC1)[C@@H]1CCc2ccc(OC)cc2C1,8.5% (inactive),–
COc1cc(OC)cc(OC)c1,-2.93% [at 42.5 µM] (inactive),–
COC(=O)NCCC[Si](OC)(OC)OC,2.89% (inactive),–
CCc1ccccc1,1.9% (inactive),–
O=C(O)CCCCCCC(=O)O,-3.9% (inactive),–
C/C=C/C(=O)Oc1c(CCCCCC(C)C)cc([N+](=O)[O-])cc1[N+](=O)[O-],-34.5% (inactive),–
O=CC=C(c1ccccc1)c1ccccc1,4.21% (inactive),–
CC1(C)S[C@@H]2[C@H](NC(=O)C(c3ccccc3)S(=O)(=O)O)C(=O)N2[C@H]1C(=O)O (stereo not given in full),-3.05% [at 42.5 µM] (inactive),–
CCOC(=O)CC(C(C)=O)C(C)=O,2.04% (inactive),–
